According to PubChem BioAssay (NCI):
The panel holds about 83,000 compounds, 20% with a hit somewhere; the sample as a whole holds those more often.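 Interpretation: 100, growth as untreated; towards 0, rising growth inhibition; 0, no net growth; 0 to -100, cell death. Compounds scoring below 10 were considered active.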 A number with no mark means an inactive call. Activity calls are given as the source filed them.

Tests used:
Experiment in all cases: NCI-60 one-dose screen, 48 h (100 = growth as untreated, 0 = no growth, -100 = all killed)
Details in all cases: 10 µM unless noted
[1] = tested on: BT-549 breast
[2] = tested on: MDA-MB-435 melanoma
[3] = tested on: SW-620 colon
[4] = tested on: MCF7 breast
[5] = tested on: HCT-116 colon
[6] = tested on: HCC-2998 colon
[7] = tested on: KM12 colon

| SMILES | growth [1] | growth [2] | growth [3] | growth [4] | growth [5] | growth [6] | growth [7] |
| --- | --- | --- | --- | --- | --- | --- | --- |
| O=c1[nH]c2ccc(Cl)cc2cc1CSc1ccccc1Nc1nccc(-c2ccc(Cl)cc2)n1 | 113% | 96.8% | 91.9% | 70.3% | 90.4% | 119% | 92% |
| N#Cc1nc(-c2ccccc2)oc1N1CC[C@@H](CO)C1 | 117% | 99% | 99% | 70.5% | 103% | 110% | 111% |
| CS(=O)(=O)c1ccc(-c2nc3ccccn3c2/C=N/Nc2nc(-c3ccc(Br)cc3)cs2)cc1 | 114% | 97.2% | 98.2% | 92.4% | 101% | 120% | 101% |
| O=C(CN1C(=O)/C(=C/c2ccccc2)SC1=S)N1CCOCC1 | 97.5% | 96.2% | 87.2% | 80.8% | 98.3% | 112% | 100% |
| OC1CCN(CCCOc2c3ccccc3nc3c2oc2ccc(Cl)cc23)CC1 | 57.1% | -40.6% (active) | 2.39% (active) | 2.99% (active) | 15.9% | 21.9% | 1.06% (active) |
| N#Cc1c(-c2ccc(Cl)cc2)nc(SCc2ccc([N+](=O)[O-])cc2)nc1N1CCNCC1 | 89.6% | -63.3% (active) | -52.8% (active) | -43.9% (active) | -91.5% (active) | -40.1% (active) | -47.2% (active) |
| Cc1nc2cnc(N)c(C#Cc3cncc(C(=O)Nc4ccc(Cl)c(C(F)(F)F)c4)c3)c2nc1C | 86.7% | 41% | -18.9% (active) | -67.5% (active) | 15.4% | 60.4% | 3.01% (active) |
| OC1CCN(CCCOc2c3ccc(Cl)cc3nc3c2oc2ccc(Cl)cc23)CC1 | 46.6% | -70.4% (active) | -82.6% (active) | -79.7% (active) | 12.3% | 36.8% | -74.3% (active) |
| CN(C)CCCNc1c2ccccc2nc2c1oc1ccc(Cl)cc12 | 57.9% | 33.5% | 9.93% (active) | -25.7% (active) | 22.5% | -43.7% (active) | 25.5% |
| C#Cc1nc(C2=C(C)C(OC(=O)CCC(=O)O)CC2)cs1 (configuration not stated) | 102% | 106% | 113% | 87.6% | 114% | 109% | 79.2% |
| COC(=O)C1CN(S(=O)(=O)/N=C2\NC(=O)NC2=C(Cl)Cl)C1 | 110% | 107% | 114% | 34.1% | 111% | 121% | 8.89% (active) |
| Cc1cc2nc3c4cc(Cl)ccc4n(CC(=S)NCCN(C)C)c3nc2cc1C | 75% | -92.4% (active) | -91.4% (active) | -81.5% (active) | -94.2% (active) | -82.9% (active) | -60.2% (active) |
| CN(C)CCCNc1c2ccc(Cl)cc2nc2c1oc1ccc(Cl)cc12 | 79.9% | -74.3% (active) | -79% (active) | -76.4% (active) | -93.7% (active) | -85.1% (active) | -56.3% (active) |
| CC(C)(C)Nc1nc2c(OCCc3ccccc3)cccn2c1-c1ccc(O)cc1 | 85.4% | 72.5% | 69% | 45.4% | 38.2% | 52.2% | 38.2% |
| O=C1NC(=C(Cl)Cl)/C(=N/S(=O)(=O)N2CCCCC2CC2(C(F)(F)F)N=N2)N1 (configuration not stated) | 68% | 41.6% | -82.2% (active) | 9.63% (active) | -28.8% (active) | 5.46% (active) | 9.36% (active) |
| COc1ccc(-c2nc3ccc(-c4nnc(SCC(=O)Nc5ccc(C(=O)/C=C/c6ccc(Cl)cc6)cc5)o4)cc3[nH]2)cc1OC | 106% | 106% | 105% | 75.9% | 101% | 124% | 104% |
